Test results reported in the supplement of paper PMC8975748.
Structures can show the parent of a compound that is named as a salt. ± gives the standard deviation of the averaged measurements.

Columns and labels:
[1] = tested on: Saccharomyces cerevisiae BY4741 SeMeCo community; experiment: mean cell size (pixel area) (pixels); higher = larger cells; settings: 10 µM; 24 h; SM minimal medium
Method in brief: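 The test system was a fluorescent Saccharomyces cerevisiae BY4741 community with four plasmids, each restoring one auxotrophy and carrying a fluorescent marker. Cells were grown for 24 h in SM medium with drug at a final 10 µM in 384-well plates, then fixed with paraformaldehyde and imaged by automated confocal microscopy for Harmony analysis of mean cell pixel area per well. Values represent the average of 3 replicates. Same SeMeCo high-content imaging drug screen: Selleck FDA-approved drugs at 10 µM, 24 h in SM medium, 384-well plates, 3 replicates.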

[2] = tested on: Saccharomyces cerevisiae BY4741 SeMeCo community; experiment: z-score of prototroph abundance vs DMSO median; higher = larger share of this subpopulation than in DMSO controls; settings: 10 µM; 24 h; SM minimal medium; subpopulation (auxotrophy): Prototroph
Method in brief: (§1)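 Cells of a Saccharomyces cerevisiae BY4741 community, carrying four plasmids that each restored one auxotrophy and encoded a distinct fluorescent protein, were pre-grown overnight to OD600 1.0 and diluted to 0.3. A 70 µl volume was added to 384-well plates acoustically predosed with library drugs (10 µM final) and grown 24 h in minimal SM medium. After paraformaldehyde fixation, automated confocal microscopy was used, with single-auxotroph fluorescent strains for thresholds and autofluorescence correction. The abundance of each subpopulation was scored as a z-score against the vehicle-well median.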

[3] = tested on: Saccharomyces cerevisiae BY4741 SeMeCo community; experiment: z-score of subpopulation abundance vs DMSO median, subpopulation auxotrophic for M; higher = larger share of this subpopulation than in DMSO controls; settings: 10 µM; 24 h; SM minimal medium; subpopulation (auxotrophy): M
Method in brief: as §1

[4] = tested on: Saccharomyces cerevisiae BY4741 SeMeCo community; experiment: z-score of subpopulation abundance vs DMSO median, subpopulation auxotrophic for L; higher = larger share of this subpopulation than in DMSO controls; settings: 10 µM; 24 h; SM minimal medium; subpopulation (auxotrophy): L
Method in brief: as §1

[5] = tested on: Saccharomyces cerevisiae BY4741 SeMeCo community; experiment: z-score of subpopulation abundance vs DMSO median, subpopulation auxotrophic for U; higher = larger share of this subpopulation than in DMSO controls; settings: 10 µM; 24 h; SM minimal medium; subpopulation (auxotrophy): U
Method in brief: as §1

[6] = tested on: Saccharomyces cerevisiae BY4741 SeMeCo community; experiment: z-score of subpopulation abundance vs DMSO median, subpopulation auxotrophic for H; higher = larger share of this subpopulation than in DMSO controls; settings: 10 µM; 24 h; SM minimal medium; subpopulation (auxotrophy): H
Method in brief: as §1

[7] = tested on: Saccharomyces cerevisiae BY4741 SeMeCo community; experiment: z-score of subpopulation abundance vs DMSO median, subpopulation auxotrophic for LU; higher = larger share of this subpopulation than in DMSO controls; settings: 10 µM; 24 h; SM minimal medium; subpopulation (auxotrophy): LU
Method in brief: as §1

[8] = tested on: Saccharomyces cerevisiae BY4741 SeMeCo community; experiment: z-score of subpopulation abundance vs DMSO median, subpopulation auxotrophic for LM; higher = larger share of this subpopulation than in DMSO controls; settings: 10 µM; 24 h; SM minimal medium; subpopulation (auxotrophy): LM
Method in brief: as §1

[9] = tested on: Saccharomyces cerevisiae BY4741 SeMeCo community; experiment: z-score of subpopulation abundance vs DMSO median, subpopulation auxotrophic for HM; higher = larger share of this subpopulation than in DMSO controls; settings: 10 µM; 24 h; SM minimal medium; subpopulation (auxotrophy): HM
Method in brief: as §1

[10] = tested on: Saccharomyces cerevisiae BY4741 SeMeCo community; experiment: z-score of subpopulation abundance vs DMSO median, subpopulation auxotrophic for HU; higher = larger share of this subpopulation than in DMSO controls; settings: 10 µM; 24 h; SM minimal medium; subpopulation (auxotrophy): HU
Method in brief: as §1

[11] = tested on: Saccharomyces cerevisiae BY4741 SeMeCo community; experiment: z-score of subpopulation abundance vs DMSO median, subpopulation auxotrophic for UM; higher = larger share of this subpopulation than in DMSO controls; settings: 10 µM; 24 h; SM minimal medium; subpopulation (auxotrophy): UM
Method in brief: as §1

[12] = tested on: Saccharomyces cerevisiae BY4741 SeMeCo community; experiment: z-score of subpopulation abundance vs DMSO median, subpopulation auxotrophic for HL; higher = larger share of this subpopulation than in DMSO controls; settings: 10 µM; 24 h; SM minimal medium; subpopulation (auxotrophy): HL
Method in brief: as §1

[13] = tested on: Saccharomyces cerevisiae BY4741 SeMeCo community; experiment: z-score of subpopulation abundance vs DMSO median, subpopulation auxotrophic for HLM; higher = larger share of this subpopulation than in DMSO controls; settings: 10 µM; 24 h; SM minimal medium; subpopulation (auxotrophy): HLM
Method in brief: as §1

[14] = tested on: Saccharomyces cerevisiae BY4741 SeMeCo community; experiment: z-score of subpopulation abundance vs DMSO median, subpopulation auxotrophic for HUM; higher = larger share of this subpopulation than in DMSO controls; settings: 10 µM; 24 h; SM minimal medium; subpopulation (auxotrophy): HUM
Method in brief: as §1

[15] = tested on: Saccharomyces cerevisiae BY4741 SeMeCo community; experiment: z-score of subpopulation abundance vs DMSO median, subpopulation auxotrophic for LUM; higher = larger share of this subpopulation than in DMSO controls; settings: 10 µM; 24 h; SM minimal medium; subpopulation (auxotrophy): LUM
Method in brief: as §1

[16] = tested on: Saccharomyces cerevisiae BY4741 SeMeCo community; experiment: z-score of subpopulation abundance vs DMSO median, subpopulation auxotrophic for HLUM; higher = larger share of this subpopulation than in DMSO controls; settings: 10 µM; 24 h; SM minimal medium; subpopulation (auxotrophy): HLUM
Method in brief: as §1

[17] = tested on: Saccharomyces cerevisiae BY4741 SeMeCo community; experiment: z-score of subpopulation abundance vs DMSO median, subpopulation auxotrophic for HLU; higher = larger share of this subpopulation than in DMSO controls; settings: 10 µM; 24 h; SM minimal medium; subpopulation (auxotrophy): HLU
Method in brief: as §1

SMILES	mean cell size [1]	z-score of prototroph abundance [2]	z-score of subpopulation abundance [3]	z-score of subpopulation abundance [4]	z-score of subpopulation abundance [5]	z-score of subpopulation abundance [6]	z-score of subpopulation abundance [7]	z-score of subpopulation abundance [8]	z-score of subpopulation abundance [9]	z-score of subpopulation abundance [10]	z-score of subpopulation abundance [11]	z-score of subpopulation abundance [12]	z-score of subpopulation abundance [13]	z-score of subpopulation abundance [14]	z-score of subpopulation abundance [15]	z-score of subpopulation abundance [16]	z-score of subpopulation abundance [17]
CO[C@@H]1[C@@H](O[C@@H]2O[C@H](C)[C@@H](O[C@H]3C[C@@](C)(O)[C@@H](O)[C@H](C)O3)[C@H](N(C)C)[C@H]2O)[C@@H](CC=O)C[C@@H](C)[C@@H](O[C@H]2CC[C@H](N(C)C)[C@@H](C)O2)/C=C/C=C/C[C@@H](C)OC(=O)C[C@H]1OC(C)=O [Acetylspiramycin (ASPM)]	12.3 ± 0.32	-0.27	-0.27	1.91	-1.32	1	0.65	1.53	0.27	-0.58	-0.94	1.77	0.23	0.11	1.09	1.07	
C#C[C@]1(O)CC[C@H]2[C@@H]3CCc4cc(OC5CCCC5)ccc4[C@H]3CC[C@@]21C [Quinestrol]	12.4 ± 0.25	-0.35	0.32	1.42		0.33	1.93	-0.07	0.17	0.41	-0.33	0.28	0.37	0.52	0.36	0.63	
CC1(C)S[C@@H]2[C@H](NC(=O)[C@H](NC(=O)N3CCNC3=O)c3ccccc3)C(=O)N2[C@H]1C(=O)O [Azlocillin sodium salt]	12.4 ± 0.27	0.68		1.83	-1.51			1.34	-0.15	-1.18	-1.29	0.33			0.86		-0.4
CC(=O)[O-].[K+] [Potassium acetate]	12.5 ± 0.15	0.52	-0.39	-0.45	-0.46		-0.01	-0.98	-0.29	0.19	-0.51	0.08	-0.9	-0.43	-0.06	-0.44	
CS(=O)(=O)c1ccc(C2=C(c3ccccc3)C(=O)OC2)cc1 [Rofecoxib]	12.3 ± 0.16	-0.48	0.64	1.07	-0.52	0.29	0.3	1.55	1.11	0.01	0.95	0.69	1.01	0.77	1.28	0.43	
N[C@@H](C(=O)N[C@@H]1C(=O)N2C(C(=O)O)=C(Cl)CS[C@H]12)c1ccccc1 [Cefaclor]	12.45 ± 0.095	-0.66	0.46	0.23	0.82		0.23	0.52	0.64	0.41			0.3	0.37	0.65	0.66	
Cc1onc(-c2ccccc2)c1-c1ccc(S(N)(=O)=O)cc1 [Valdecoxib]	12.3 ± 0.17	1	-0.21	0.01	-0.55	-0.55	-0.06	0.09	-0.77		-0.64	-0.64	-0.74	-0.83	-0.21	-0.56	
CC(C)N1CCN(c2ccc(OCC3COC(Cn4cncn4)(c4ccc(Cl)cc4Cl)O3)cc2)CC1 (centres undefined) [Terconazole]	12.1 ± 0.043	1.34	-1.43	0.04	-0.27	-0.38	-0.65	-0.49	-1.2	-0.58	-0.8		-0.59	-0.65	-0.86	-0.55	
O=C(O[C@@H]1C[C@@H]2C[C@H]3C[C@H](C1)N2CC3=O)c1c[nH]c2ccccc12 [Dolasetron Mesylate]	12.18 ± 0.11	-0.86	0.81	-0.52	0.89	-0.55	1.19	0.31	1.09	0.7	1.07	0	0.35	0.41	0.21	-0.07	
O=C(c1ccccc1)c1ccc2n1CCC2C(=O)O (centres undefined) [Ketorolac tromethamine salt]	12.3 ± 0.19		0.27	0.3		0.35	-0.75	-0.1	-0.41	-0.79	-0.28	-0.19	-0.09	-0.75	-0.12	-0.11	
CCOC(=O)c1ccc(O)cc1 [Ethylparaben]	12.5 ± 0.25	-1.38	-0.6	-0.33	1.83	-0.25	0.65	-0.67	-0.62	1.78	1.66	-0.54	0.26	0.44	0.63	1.8	
O=C1CN(/N=C/c2ccc(-c3ccc([N+](=O)[O-])cc3)o2)C(=O)N1 [Dantrolene sodium]	12.4 ± 0.18	2.09	0.97	2.03	-3.65	0.84	-2.49	1.59	0.62	-3.33	-2.91	1.35	1.18	-2.36		0.72	
NC(=O)C(c1ccccc1)(c1ccccc1)[C@@H]1CCN(CCc2ccc3c(c2)CCO3)C1 [Darifenacin HBr]		0.34		-0.21	0.01	-1.43			-0.73	-0.14	0.53	-0.56	-0.63		-0.55	-0.5	-0.45
